Test results published in PubChem BioAssay AID1159506 (National Center for Advancing Translational Sciences (NCATS), 2015).
Whole data set: some 59,000 sequences, median the read-out near -0.00055, cut for the lowest 2% near -2. Only a selection was taken, and the lowest values are over-represented in it overall.

Assay: Identification of proteins required for the processing of the EWS-FLI1 nascent transcript;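 note: robust z of luciferase light less the median z of siRNAs with the same seed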
Settings: TC32 Ewing sarcoma NR0B1-luc vs CMV-luc (EWS-FLI1 target promoter against control promoter), 48 h; screened at 20 nM (by protocol)
Summary of the method: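 Parallel TC32-NR0B1-luc and TC32-CMV-luc reverse transfections with 20 nM siRNA in RPMI-1640/10% FBS, luciferase measured 48 h later. Seed-adjusted z-scores from normalized, z-score-MAD transformed data; AllStars negative and siGL4 controls on each plate.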

First: UGUUCAAUCUUGGAGCUGG against LRRC8E
Second: AAAGAUCAAAUCUGAUUCC against MRPL19
The seed-corrected z-score of the first is higher: 1.15 for the first, -0.8 for the second.

Going from AUAUGUUCAAGGUGAUUCG against OR6K2 to AUCGCGAACACUAACGUAC against SUB1, the seed-corrected z-score rises from -0.456 to -0.141.

First: UUAGGUAACGGAAACGGGC against LDHC
Second: UUGGUAUUGAUCGUUUAUG against DCUN1D1
The seed-corrected z-score of the first is lower: 0.562 for the first, 1.03 for the second.

Going from AUACCGAAAACCUUCGCCC against ABCA3 to UAUGGUUACAAAGGGAACU against ZNF669, the seed-corrected z-score falls from 0.623 to 0.508.

First: UCAGGUACAAUUCUGAUUC against KRT38
Second: UUGGGUGUCAGGAUCUCGU against MYH14
The seed-corrected z-score of the first is higher: -0.223 for the first, -2.4 for the second.

First: UACAUCUCCAGGGUCAGCG against CALY
Second: UCUGCGACUCCUGUUCUGC against WRBP1
The seed-corrected z-score of the first is lower: -0.514 for the first, 0.0575 for the second.

Going from UUUGUAAGGUUGCUGAUCG against CLIP1 to UUCUCGUCUAGUUUGCAUC against SH3RF3, the seed-corrected z-score falls from 0.221 to 0.155.

First: AUUGUUUGUGGUAUUGUAG against CRHR1
Second: UGAGUGCUUACUGGUUUGC against C9orf47
The seed-corrected z-score of the first is higher: 0.211 for the first, -3.58 for the second.

First: UCGGAUGUAUCUGAGGUGC against DCAF8L1
Second: UCUAAUUCUGCGGCUUUUC against SCAMP1
The seed-corrected z-score of the first is lower: -0.269 for the first, -0.0112 for the second.

Compared with UAGAUGCUCAGGGAUCACC against AS3MT, UUUCGAACACGAAACAUUC against LOC340089 is lower in seed-corrected z-score: 1.06 for the first, -0.0497 for the second.

First: AUACCUGCUAAUGUCAUCC against ERCC6
Second: ACAGUUAGUAUUGUACUUG against ZNF280C
The seed-corrected z-score of the first is lower: -3.8 for the first, 0.315 for the second.

Compared with UGAGUUUCCAGGCUAUCAC against CCDC122, AUACUGAAAAUAGUACAUG against KMT5A is higher in seed-corrected z-score: -2.99 for the first, 0.332 for the second.

First: UGUACAGAGAGGGCAUGUG against BAIAP2L2
Second: UUUCAUAGAUUAGCACUCC against PRKACB
The seed-corrected z-score of the first is lower: -1.82 for the first, -0.257 for the second.

Compared with UCGGUGAUGAGGCUGAUCC against G6PC3, AGUGUAACAGACAUCAUGC against DLAT is lower in seed-corrected z-score: -0.843 for the first, -0.966 for the second.

Compared with UUGUAUUCCCUUGUGGUCC against KHDRBS1, UGCUUUGUCGUAAUCUUCC against UNC45A is higher in seed-corrected z-score: -2.93 for the first, -0.29 for the second.

First: AAAAUAAUCGAUGUGAUUU against FOXI3
Second: AUCACUCUCACAUACAUGG against RCAN1
The seed-corrected z-score of the first is lower: -0.41 for the first, -0.288 for the second.

Compared with UAUCGUGAAACAGACUUCC against SND1, UUCUAAACAACUCUUGGAC against RPUSD4 is lower in seed-corrected z-score: 0.0523 for the first, -0.962 for the second.

First: UACAGGGUCAGGGAGAGGU against PTPN6
Second: UUGUAUACAACCUAUCAAC against B4GALT6
The seed-corrected z-score of the first is lower: -2.18 for the first, -0.657 for the second.

Compared with UUAUUUUGAAUAGCCUUCC against SERBP1, UAUAUCGACAGCUCAGCUC against SUPT6H is lower in seed-corrected z-score: 1.09 for the first, -4.43 for the second.

First: UUGGUAUCCAAAGACGAUG against RTKN2
Second: AAGGGCAAAGGAGUGAGGC against LOC100289495
The seed-corrected z-score of the first is lower: -0.918 for the first, -0.199 for the second.

Going from UUCUGGUUAGUCAUAUUGG against HDAC1 to UUGAGGGCAGAAGUACACU against FAM231D, the seed-corrected z-score falls from -0.41 to -0.76.

Going from UGGUUUGUCAGCGGGAUUC against MINK1 to AUCCGAACACCCAUAAGCC against POLK, the seed-corrected z-score rises from -2.53 to -0.479.

Going from UUAAUUCUAUUCGAUCAUC against MNS1 to UCUUAUGUUGGUGUUGUUC against SMOC1, the seed-corrected z-score rises from 0.033 to 0.0653.

First: UGAGUGAUAGUCUAGACUC against SOX9-AS1
Second: UUUAUUUAGGGAGCUCCAG against ETHE1
The seed-corrected z-score of the first is lower: 0.0191 for the first, 0.835 for the second.

Going from UUACGUUCAGAGUCUAUCG against C17orf75 to UUGUUGAUCACUUUGACGG against IKZF3, the seed-corrected z-score rises from 0.0852 to 0.604.

First: AAACAGUCCAUUAACUUCU against RBM38
Second: UUCUUGGUAAGAUCGAGAG against RNF43
The seed-corrected z-score of the first is higher: 0.257 for the first, -2.77 for the second.

First: AAUGCGAUUAUUGUCUGUC against CCT3
Second: UCGGUUGUAUAUGUCAUCC against KIAA0100
The seed-corrected z-score of the first is lower: 0.0264 for the first, 0.141 for the second.

Going from UUCACUGAUCUGAAAGUUG against NAA10 to UCACUGUGCAUUUCUCCAC against GUCD1, the seed-corrected z-score rises from 0.839 to 0.93.

Going from UUAUAGUAUGCAGGAAUGG against FAM150B to UGACUAAGAACUGUAUCCC against CC2D2B, the seed-corrected z-score falls from -1.67 to -2.16.

First: UUUUCGGCGUGUAUCCUCG against CHMP1B
Second: UCUUUGACAAGGACCCUUC against G2E3
The seed-corrected z-score of the first is lower: -0.617 for the first, 1.23 for the second.

Going from UAGGUCAAGAUAACCAUGC against OR8K1 to UUUGUGCUGCUUGUUCUCG against ADCK3, the seed-corrected z-score rises from -13.9 to -1.

Compared with UGUAUCUCGAUCUUCACCG against STRN, UGCAUGAAUAGAGUCGGCG against RAB22A is lower in seed-corrected z-score: -0.0881 for the first, -0.347 for the second.

First: AAAUAUAUAGGGCAUCCAG against PLEKHM1P1
Second: UCUUCUCUAAGUCUAGGUC against POM121
The seed-corrected z-score of the first is lower: 0.174 for the first, 0.532 for the second.

Going from UGCUGAAUAGGUCCAAUCC against HERPUD1 to UCAUAUGGAACUCUAAAGC against PIK3CG, the seed-corrected z-score rises from -1.46 to 0.358.

Going from AAUCUUCAAACAGCCGCUC against CHRNA3 to AUAUGAUUCCCAAUUAAUG against TMEM119, the seed-corrected z-score rises from -2.52 to 1.74.

First: UAAGAUCCGAGUCACUAUC against RPH3AL
Second: UUUCAGCUUCUUGUACUGG against ROCK1P1
The seed-corrected z-score of the first is higher: -0.639 for the first, -2.99 for the second.

First: UCGUUGAUCACAAUUAGCU against ADAM11
Second: UCUGGUAUCAGAAAGUUCG against BBS7
The seed-corrected z-score of the first is higher: 0.436 for the first, -0.128 for the second.

Going from ACAGAUAUAGGAGAAAGCC against NUMBL to UAGCCUAUCAAUGAAACCU against ZNF222, the seed-corrected z-score rises from 0.00267 to 0.694.

First: UUUACGUCGUUCUUCUUCC against TXLNG
Second: UUUGGGUCAACGGUGAGGU against KIAA2012
The seed-corrected z-score of the first is lower: 0.0162 for the first, 0.316 for the second.

Going from AUGUUUUUCAAGUAGCUUC against CDRT4 to UUAACUUGUUGUAUUGCUG against CCDC109B, the seed-corrected z-score rises from -1.38 to 1.36.

First: AACACUAUUUAGCUCAUUC against TARBP1
Second: UGAGAGAUAAUUUUGGGAG against SPDYC
The seed-corrected z-score of the first is higher: 0.0464 for the first, -12.8 for the second.

First: UUACUUUCUUCAACCAAAG against TRMT6
Second: UUUCGAAGUUGCAUGGUUG against KDM5D
The seed-corrected z-score of the first is higher: 0.527 for the first, -0.291 for the second.

Compared with UCUUAGACCCUGGAGGUGG against TBRG4, UAUUAGACAGAACUCUUGG against TNRC6C is lower in seed-corrected z-score: -0.178 for the first, -14.8 for the second.

Compared with UUAGAUUUCUCCCUCGGUG against ZNF136, UCUUCGAACUGAAUGAGUG against ME2 is higher in seed-corrected z-score: -0.576 for the first, 0.165 for the second.

First: UUUACUGGGAUAGUUAAUC against C2CD4A
Second: UCCACUAUUACAACAGCCC against SFPQ
The seed-corrected z-score of the first is higher: 1.08 for the first, -2.65 for the second.

Compared with UUCUUAUCAAGAAUAGUCC against PTER, UUCUGCGUCACUUUCUACC against CRNKL1 is lower in seed-corrected z-score: -0.285 for the first, -0.902 for the second.

Compared with UUUGGGACAAGGCACAAGC against PRKCDBP, UACAAUACUAUUUCGAAUC against ZNF44 is lower in seed-corrected z-score: 0.468 for the first, -0.235 for the second.

First: UCAAAUACUGGUCGAAUUC against SOX7
Second: UUGGGCAUAAUGGAAGCUG against EIF2B2
The seed-corrected z-score of the first is higher: 0.0233 for the first, -1.39 for the second.

Going from UUGGGUAGUAGCAUAGCCU against SYNC to UUGAUUUCCACUCCUUUUG against SGCD, the seed-corrected z-score rises from -2.19 to -0.522.

Compared with UAUUUCUCGAUUAUCUUCA against ICA1L, UGCAGUACCAGGUUCAGGG against DOK1 is higher in seed-corrected z-score: -1.21 for the first, 0.361 for the second.

Going from AAUCCCAAAACCUUCUCGC against TPRG1L to ACUUGGAAAUCUCUUUUCG against FAM117A, the seed-corrected z-score rises from -2.07 to 0.27.

First: UGUUGCAUUCUUGUCAUCC against CRAMP1
Second: UGACAUGUCCUCAACAUCA against TMEM91
The seed-corrected z-score of the first is higher: -0.303 for the first, -1.41 for the second.

Compared with UUAUCGUCAUGGUAAACAC against GXYLT1, UCAGUAUCCAGGUCAGUGC against LEMD2 is higher in seed-corrected z-score: 0.378 for the first, 0.794 for the second.

Going from UCCUCCCUAACAAAUAGGC against NUDT16 to AAGGUUGCUAUACGUGGGC against C19orf35, the seed-corrected z-score falls from -0.295 to -2.85.

Going from UUUCAAUCCUGUAAGGGUC against CDC23 to UGGAUAAUCAGGAUGGUCC against AKR1C4, the seed-corrected z-score falls from 0.07 to -0.343.

Compared with UAAGCAACAGGAGCUCAGU against KRT6B, UGGUUGAUCAAUGCGAUAG against C11orf54 is lower in seed-corrected z-score: 0.507 for the first, -0.331 for the second.

Going from UUUGAGUACUCCAAGAUGU against C20orf96 to AUAGCUUCCACUUUAGCGG against KDM5A, the seed-corrected z-score falls from 0.627 to -3.29.

First: AUAGGUACUACAUAUGAGC against DSC2
Second: AACAUAACAGUUGAAGUGA against TMEM244
The seed-corrected z-score of the first is higher: -0.323 for the first, -0.604 for the second.

Going from UGAGCUACAUGUGAAGGCC against ZNF35 to UAAUUUCAAGCCGAUCUUC against EIF3H, the seed-corrected z-score falls from -0.965 to -1.14.

Going from UUGACUAUAACCUGAAGCC against OTX2 to UAGGAAUCCUCGUUUAGUG against YWHAH, the seed-corrected z-score rises from -2.79 to 0.112.

First: UCAUUGUCCGAUGCCUUGG against SLCO1B3
Second: UUCUGCCCAAGUACAAUGG against C16orf52
The seed-corrected z-score of the first is higher: -0.953 for the first, -2.07 for the second.

Going from UCUUUGAGAAUGUCAAGCU against TIMM44 to UCUCUGUAUCGUAUGGUGG against NTN4, the seed-corrected z-score falls from 0.11 to -0.868.

Going from UUGGUAGACACCUCCUUGU against KRT13 to UUUGCGACAAAACAGUUUG against DEPTOR, the seed-corrected z-score falls from 0.268 to 0.125.

Compared with AUCAGAAUCAGGAUAGGCC against RND2, AAUCUCACAGGUGAAGUGG against OR2S2 is lower in seed-corrected z-score: 0.812 for the first, -0.14 for the second.

Compared with AGAGUUGUCAGAAGGGCGG against NCR2, UGCAUAAUAAGUCAUGUGG against DCN is higher in seed-corrected z-score: -5.82 for the first, -0.34 for the second.

First: UUUCCUUCUGCUCUCGUGC against RCAN3
Second: AUCUUUAGAACAUCGGUGG against SLC25A14
The seed-corrected z-score of the first is higher: 0.855 for the first, -0.984 for the second.

AUAUGCUUCACCUCUUUAC against SNTB2 showed a seed-corrected z-score of -2.92.
